The record followed here is PubChem BioAssay AID1347165 (National Center for Advancing Translational Sciences (NCATS), 2019).

Several values for one entry are separate records, joined by “and”; a condition that tells them apart may be missing. Equal values may be shown once. Hit rate of the full screen: of about 220,000 compounds, about 5,700 (2.6%) were called active. A call without a number means that no potency is given here. About 18% were inconclusive and are not listed. This is one part of a sample in which actives are shown more often than they occur. Calls come from the whole dose curve; as a rule, active = well fitted inhibition curve with a large enough effect; inconclusive = small, poorly fitted or top-dose-only effect; inactive = no such curve, though single readings can be large or run the other way.
Potency is the fitted concentration of half-maximal effect.

Sequence of Lysine-specific demethylase 5B (Homo sapiens) (Q9UGL1 whole entry, looked up): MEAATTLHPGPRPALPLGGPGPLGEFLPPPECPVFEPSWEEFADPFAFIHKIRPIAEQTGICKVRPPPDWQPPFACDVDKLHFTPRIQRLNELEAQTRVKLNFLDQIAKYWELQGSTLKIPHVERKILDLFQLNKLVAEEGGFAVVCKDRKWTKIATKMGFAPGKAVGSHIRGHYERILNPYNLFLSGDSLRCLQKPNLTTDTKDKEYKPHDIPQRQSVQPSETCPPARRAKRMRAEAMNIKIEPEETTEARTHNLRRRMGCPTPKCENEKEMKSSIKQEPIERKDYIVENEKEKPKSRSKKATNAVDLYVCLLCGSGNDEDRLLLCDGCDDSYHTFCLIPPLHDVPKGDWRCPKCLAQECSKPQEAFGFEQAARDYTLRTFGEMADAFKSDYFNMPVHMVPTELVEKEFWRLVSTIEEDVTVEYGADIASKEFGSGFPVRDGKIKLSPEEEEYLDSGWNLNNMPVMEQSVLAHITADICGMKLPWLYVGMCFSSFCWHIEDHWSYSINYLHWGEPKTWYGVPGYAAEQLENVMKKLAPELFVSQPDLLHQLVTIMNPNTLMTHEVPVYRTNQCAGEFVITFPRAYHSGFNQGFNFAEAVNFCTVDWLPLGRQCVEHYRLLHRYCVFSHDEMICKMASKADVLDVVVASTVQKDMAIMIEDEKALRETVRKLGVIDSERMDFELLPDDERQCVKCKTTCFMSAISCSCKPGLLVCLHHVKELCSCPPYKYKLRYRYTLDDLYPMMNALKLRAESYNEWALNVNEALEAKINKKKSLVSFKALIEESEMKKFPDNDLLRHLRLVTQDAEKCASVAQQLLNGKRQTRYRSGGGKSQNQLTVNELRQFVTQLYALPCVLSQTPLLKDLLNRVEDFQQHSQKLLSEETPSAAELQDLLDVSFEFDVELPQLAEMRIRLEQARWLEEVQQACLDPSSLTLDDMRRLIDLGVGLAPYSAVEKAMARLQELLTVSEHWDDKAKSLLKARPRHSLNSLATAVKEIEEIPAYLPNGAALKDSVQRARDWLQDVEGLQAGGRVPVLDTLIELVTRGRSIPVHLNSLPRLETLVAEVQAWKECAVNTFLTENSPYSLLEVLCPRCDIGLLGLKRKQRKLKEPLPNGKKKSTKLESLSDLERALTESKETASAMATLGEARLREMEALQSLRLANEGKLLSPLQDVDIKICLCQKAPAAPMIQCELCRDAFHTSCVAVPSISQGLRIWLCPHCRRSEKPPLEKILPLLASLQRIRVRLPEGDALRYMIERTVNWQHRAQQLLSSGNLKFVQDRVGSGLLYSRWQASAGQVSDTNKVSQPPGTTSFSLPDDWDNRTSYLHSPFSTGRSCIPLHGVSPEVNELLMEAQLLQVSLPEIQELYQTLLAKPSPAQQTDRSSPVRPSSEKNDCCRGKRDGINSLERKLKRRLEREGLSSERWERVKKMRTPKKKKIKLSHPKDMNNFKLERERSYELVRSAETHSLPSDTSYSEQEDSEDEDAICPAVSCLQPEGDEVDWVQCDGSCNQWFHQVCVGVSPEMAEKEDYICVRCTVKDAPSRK

The target in the experiment is Lysine-specific demethylase 5B (Homo sapiens) (UniProt Q9UGL1). The experiment is described as follows: Primary screen for KDM5B Histone Demethylases FDH-coupled qHTS. Note: nearly all actives have a fitted effect of over 70% in size. The conditions noted are these: FDH-coupled NADH fluorescence (FDH is formaldehyde dehydrogenase); series mostly up to 57.7 µM. An outline of the steps:
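Here, H3K4me3 peptide (12.5 µM in substrate mix) is demethylated by KDM5BΔAP, 200 nM final, after 10 min compound exposure. Formaldehyde product is coupled through FDH (0.25 U/mL in mix) to NADH fluorescence; 30-min ΔRFU feeds dose-response curves.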
For orientation: In qHTS, concentration-response curves come from the screen itself.
Consider `CCCOCCCNC(=O)c1c(C)noc1-c1ccccc1Cl`, for which the Potency entry is “inactive”.
To `COc1ccccc1-n1nc(CC(N)=O)nc1C1CCCCn2nnnc21` (stereo unspecified) belongs “inactive”; to `Cn1ccc(Nc2cc3c(cn2)CN(CCc2ccccc2)CCN3)n1`, “inactive”; to `C=CCN(C)C(=O)C[C@@H]1c2nc(NC(=O)c3ccc(C(C)(C)C)cc3)sc2C[C@@H]2[C@](C)(CO)[C@H](O)CC[C@]21C`, 31.6 µM (active).
With `O=C(Nc1ccc(Cl)cc1)c1nc2c(o1)CCN(Cc1ccsc1)CC2`, the Potency was 31.6 µM (active).
For the compound `COc1ccccc1NC(=O)CSC1=Nc2ccccc2C2=NC(CC(=O)NCc3cccs3)C(=O)N12` (stereo unspecified), the Potency result was “inactive”.
With `O=C1Nc2ccc(Br)cc2C(=O)N2CCN(C(=O)C3CCCCC3)C[C@H]12`, the Potency entry is “inactive”.
On to `CC(C)NC(=O)NCC1Cn2cccc2C(=O)N1Cc1ccccc1` (stereo unspecified), for which the Potency result is “inactive”.
With `CCOc1ccccc1CN1CCC2(CCN(C(=O)c3cccc(Cl)c3)CC2)Oc2ccccc21` the figure was 25.1 µM (active).
Take `Cc1cccc(C)c1-c1nc(C(=O)N2CCN(c3ncccn3)CC2)n2ccccc12`: the Potency was 31.6 µM (active) and 28.2 µM (active).
As to `CSc1ncc(C(=O)Nc2ccc(Cl)cc2)c(C(F)(F)F)n1`, the Potency result is “inactive”.
With `Cc1cccc(-c2nc3cnccn3c2NCCC(=O)N2CCCCCC2)c1` the figure was 28.2 µM (active).
With `Cc1ccc(OCC(O)Cn2cnc3sccc3c2=O)c(C)c1` (stereo unspecified) the entry was “inactive”; with `O=C(COC(=O)Cc1ccc(Cl)c(Cl)c1)NCc1ccc(F)cc1`, “inactive”; with `Cc1cc(=O)oc2cc(OCC(=O)NCC(C)(c3ccccc3)c3ccccc3)ccc12`, “inactive”.
For `COc1cccc(NC(=O)Nc2cc(-c3nc4ccccc4o3)ccc2OC)c1`, the Potency result was “inactive”.
To `O=[N+]([O-])c1ccc(/C=N/OCc2cc(F)cc3cccnc23)cc1` belongs “inactive”.
With `COCc1nc(CCNC(=O)CCc2ccccc2)no1` the entry was “inactive”.
For the compound `C=CCN1CCN(C(=O)C2CCCN(C(=O)c3ccccc3)CCC(=O)NCC2)CC1` (stereo unspecified), the Potency entry is “inactive”.
As for `CN(Cc1cccc2ccccc12)C1CCc2ccccc21` (stereo unspecified), the Potency result was “inactive”.
With `O=C(c1ccccc1F)N1CCC2(CC1)C(=O)NN=C2C1CC1` the entry was “inactive”.
Take `C#Cc1cccc(NS(=O)(=O)c2ccc(OC)c3ncccc23)c1`: the Potency entry is “inactive”.
For `CCC(Sc1nc2ncccc2[nH]1)C(=O)Nc1ccc(C)c(Cl)c1` (stereo unspecified), the Potency result is “inactive”.
For `CC(C)(C#N)C(=O)NCCc1ccc(OCc2ccccc2)cc1`, the Potency entry was “inactive”.
Take `COCCOc1ccnc(-c2noc([C@@H]3CCCN3Cc3ccc(Cl)cc3)n2)c1`: the Potency entry was “inactive”.
To `N#Cc1cccc(NC(=O)CSc2ccccc2C(=O)Nc2ccc3c(c2)OCCCO3)c1` belongs “inactive”; to `N#Cc1ccc(O[C@@H]2COCC[C@H]2NC(=O)CCCn2cccn2)cc1`, “inactive”.
Consider `CC1(c2cccnc2)N(Cc2ccccc2)C(=O)OC12CCN(C(=O)c1cccc(Cl)c1)CC2` (stereo unspecified), for which the Potency entry was “inactive”.
To `COc1ccc(-c2c(C)oc3cc(OC(=O)c4ccc5c(c4)OCO5)ccc3c2=O)cc1` belongs “inactive”; to `CCOc1ccc(CC(=O)NC2CCN(c3cc(-c4ccc(F)cc4)[nH]n3)CC2)cc1OCC`, “inactive”; to `CC(C)(C)c1ccnc(N[C@H]2CO[C@H]3[C@@H]2OC[C@@H]3NC(=O)CC2(CC(=O)O)CCCC2)n1`, “inactive”.
With `CC(C)N1C(=O)C2(CCCC2)C1C(=O)Nc1ccc2c(c1)N(C)CCC2` (stereo unspecified) the figure was 31.6 µM (active); with `NCc1ccccc1-c1cccc(C(F)(F)F)c1`, “inactive”.
Turning to `CCc1ccc(OCC(=O)Nc2ccc(S(=O)(=O)NC(C)(C)C)cc2)cc1`, the Potency result was “inactive”.
To `Cc1ccc(C(=O)c2ccccc2C(=O)OCc2c(Cl)cccc2Cl)cc1` belongs “inactive”; to `CC1CCN(C(=O)CCNc2c(-c3ccc(F)cc3)nc3cnccn23)CC1`, 31.6 µM (active).
Turning to `CCNC(=O)NC(=O)C(C)Sc1nc(-c2ccccc2)c(-c2ccccc2)o1` (stereo unspecified), the Potency entry was “inactive”.
With `Cc1ccc(C(=O)N2CCC3(CC2)NC(=O)N(Cc2ccc(F)cc2)C3=O)cc1` the entry was “inactive”.
To `O=C(NC1CCCN(c2cc(-c3ccccc3)[nH]n2)C1)c1cccc2[nH]ccc12` (stereo unspecified) belongs 28.2 µM (active); to `O=C(NC12CC3CC(CC(C3)C1)C2)c1cccc2ncccc12`, “inactive”.
To `CN(C)Cc1cccc(-c2cc(-c3ccncc3)c3cncn3c2)c1` belongs 28.2 µM (active); to `CCc1ccc(N(CC)C(=O)C(=O)c2c[nH]c3ccccc23)cc1`, “inactive”.
As to `C/C(=N/NC(=S)NCc1ccccc1)c1cccc(C(F)(F)F)c1`, the Potency entry was “inactive”.
Turning to `CC(C)C1=C/C(=C/c2ccccc2)C(C)/C(=C/c2ccccc2)C1=O` (stereo unspecified), the Potency result was “inactive”.
As for `CN1C[C@]2(C=C3CCCCC3n3c(=O)n(-c4ccccc4)c(=O)n32)N=C1NC(=O)c1ccccc1` (stereo partly specified), the Potency entry was “inactive”.
Regarding `O=C1CO[C@H](c2ccc(NS(=O)(=O)c3cccc(F)c3)cc2)[C@@H](CO)N1Cc1ccncc1`, the Potency result is “inactive”.
As for `O=S(=O)(N[C@@H]1CCOC[C@H]1Oc1ccccn1)c1ccc(Cl)s1`, the Potency result was “inactive”.
With `Cn1c(=O)c2c(nc(NCc3cccs3)n2Cc2ccc(F)cc2)n(C)c1=O` the entry was “inactive”.
`O=C(c1cc2cccnn2n1)N1CCOCC1`: the Potency is 31.6 µM (active).
For the compound `COCCNC(=O)C1CCN(S(=O)(=O)c2ccc3c(ccn3C)c2)CC1`, the Potency entry was “inactive”.
Take `Cc1cc(C)n(CC(=O)N2CC[C@@H]3CN(S(C)(=O)=O)[C@@H]3C2)n1`: the Potency entry was “inactive”.
With `Cc1cc(C)cc(C(=O)NCCC(=O)N2CCCC2)c1` the entry was “inactive”; with `Cc1cccc(C)c1NC(=O)CSc1nc(C)c(C)o1`, “inactive”; with `Cc1cccc(C(=O)N2CCCN(c3nnc4ccccn34)CC2)c1`, 28.2 µM (active).
On to `O=C1CCN(C(=O)C2CCN(C(=O)CCCc3ccccc3)CC2)CCCCCCN1`, for which the Potency entry was “inactive”.
Turning to `O[C@@H]1C[C@@H](c2nc(-c3ccc4c(c3)OCO4)no2)N(Cc2ccc(-c3ccccn3)cc2)C1`, the Potency is 25.1 µM (active).
With `O=C1CCN(C(=O)c2ccc3ccccc3n2)CCCCCCN1`, the Potency result is “inactive”.
With `Fc1ccc(Cc2nc3nccc(-c4cc5ccccc5o4)n3n2)cc1` the entry was “inactive”; with `O=C(Cc1ccc(F)cc1)N1CCCC(c2nn(-c3ccc(Cl)cc3)c(=O)[nH]2)C1` (stereo unspecified), “inactive”.
As for `COc1ccc(N2CCN(C3CCCN(CC(=O)N(C)C(C)C)C3)CC2)cc1` (stereo unspecified), the Potency entry is “inactive”.
As for `CCc1cccc(-n2c(SCc3nc4ccccc4o3)nnc2N2CCOCC2)c1`, the Potency result is “inactive”.
With `CCc1nc2ccc(C(=O)NCCCN(CC)CC)cc2nc1CC` the entry was “inactive”; with `O=Cc1cc(Cl)ccc1O`, “inactive”; with `Cc1cccc(C)c1OCC(O)Cn1cnc2c(cnn2-c2ccc(F)cc2)c1=O` (stereo unspecified), “inactive”.
To `O=C(c1ccc2cc[nH]c2c1)N1CCC2(CC1)N=C(c1ccc(Cl)cc1)NO2` belongs 28.2 µM (active); to `Cc1noc(C)c1CCCNC(=O)c1ccc(N(C)C2CCOC2)nc1` (stereo unspecified), “inactive”.
